This is a sample that favours compounds with a hit; in the whole collection about 3.8% have one here.
VDR inhibitor: vitamin D3 receptor (human) inhibition | P11473 | VDR-SRC2-3 peptide fluorescence polarization, 2 h | Potency, µM, hits mostly inhibitors | hit rate 0.93% among 400,000 | AID 504847
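FP read-out; VDR + SRC2-3 coactivator peptide; 23 nl compound by pintool; 2 h RT incubation; reagents held at 4 deg C, protected from light.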
TrxR1 substrate: substrates of rat thioredoxin reductase 1; O89049; AID 588456; Potency, µM (top dose mostly 114 µM); purified TrxR1 substrate turnover, NADPH consumption readout; hit rate 0.01% among 390,000; note: nearly all actives have a fitted effect of over 50% in size
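Rat TrxR1, dispensed at 90 nM, was prereduced with 400 uM NADPH (final) for 5 min at ~22 deg C, then incubated with compound 15 min before 400 uM selenite. A first-read NADPH fluorescence drop versus no-compound background flagged substrates.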
GCN5L2 inh: blocks human GCN5L2 histone acetyltransferase | Q92830 | GCN5L2 HAT assay, ThioGlo1 CoA-SH fluorescence | Potency, µM (titrated, usually from 58.9 µM), most hits filed as inhibitors | hit rate 0.21% among 390,000 | AID 504327
Target sequence (Q92830 whole entry, looked up): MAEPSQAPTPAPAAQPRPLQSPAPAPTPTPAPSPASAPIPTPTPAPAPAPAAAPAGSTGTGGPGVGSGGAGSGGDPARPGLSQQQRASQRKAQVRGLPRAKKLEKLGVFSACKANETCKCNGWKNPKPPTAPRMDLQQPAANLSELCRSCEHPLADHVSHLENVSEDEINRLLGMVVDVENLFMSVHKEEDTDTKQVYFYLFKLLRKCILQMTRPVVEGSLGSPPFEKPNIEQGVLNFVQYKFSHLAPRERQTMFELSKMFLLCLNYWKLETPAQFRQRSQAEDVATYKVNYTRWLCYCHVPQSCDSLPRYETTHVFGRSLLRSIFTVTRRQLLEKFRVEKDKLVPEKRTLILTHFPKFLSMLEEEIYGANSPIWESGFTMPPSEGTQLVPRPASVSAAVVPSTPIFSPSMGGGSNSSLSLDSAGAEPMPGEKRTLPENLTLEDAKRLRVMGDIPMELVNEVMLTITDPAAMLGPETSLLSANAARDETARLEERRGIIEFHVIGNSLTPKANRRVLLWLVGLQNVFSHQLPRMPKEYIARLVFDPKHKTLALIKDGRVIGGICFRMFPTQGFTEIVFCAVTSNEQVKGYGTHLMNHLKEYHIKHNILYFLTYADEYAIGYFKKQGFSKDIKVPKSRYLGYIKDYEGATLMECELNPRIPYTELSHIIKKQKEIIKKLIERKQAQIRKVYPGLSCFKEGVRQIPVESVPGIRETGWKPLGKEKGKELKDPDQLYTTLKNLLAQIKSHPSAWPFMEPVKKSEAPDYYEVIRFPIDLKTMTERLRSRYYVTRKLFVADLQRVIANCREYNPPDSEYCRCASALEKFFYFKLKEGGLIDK
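Preincubate 20nM GCN5L2 with compound 15 min, RT → add 50uM ThioGlo1 + 75uM H3(1-25) + 70uM acetyl-CoA → read fluorescence 0 and 20 min. Primary qHTS; fluorescent artifacts likely.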
GLS inh: inhibitors of human glutaminase (GLS). O94925. GLS enzymatic activity, qHTS titration. Potency, µM (titrated, usually from 45.5 µM), most hits filed as inhibitors. hit rate 0.21% among 410,000
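Two-point fluorescence kinetic (t0, 30 min RT) for hKGA; glutamate detected via glutamate oxidase–HRP–Amplex Red. Substrate: 1 mM L-glutamine solution; buffer 45 mM KH2PO4, pH 8.2.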
TrxR1 inh: inhibitors of rat thioredoxin reductase 1; O89049; recombinant rTrxR1, NADPH fluorescence consumption, selenite substrate; hit rate 1% among 390,000; Potency, µM (titrated, usually from 114 µM), usual class: inhibitors; note: nearly all actives have a fitted effect of over 65% in size
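Rat TrxR1 (90 nM in the dispensed reagent) was pre-reduced with 400 uM NADPH for 5 min at room temperature, then incubated with compound for 15 min. After 400 uM selenite was added, NADPH fluorescence (Ex 340/Em 450 nm) was followed for 8 min.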
Sfp PPTase inh: blocks B. subtilis Sfp PPTase activity; hit rate 3.5% among 310,000; Potency, µM, actives largely listed as inhibitors; AID 1490; Q9F4F7; Biochemical Sfp PPTase activity, qHTS;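 note: the enzyme is Sfp with the accession as filed and its product quenches rhodamine fluorescence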
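Reaction rates are the 30-min fluorescence difference (ex 525, em 598 nm) in wells containing 15 nM Sfp, 5 uM rhodamine-CoA and 12.5 uM BHQ-2-YbbR at pH 7.6 with 10 mM MgCl2.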
A number is an active result; n = inactive; u = inconclusive; x = no result shown; ! = not active in a repeat. Calls come from the whole dose curve; as a rule, active = well fitted curve in the direction sought with a large enough effect; inconclusive = small, poorly fitted or top-dose-only effect, or another doubt; inactive = no such curve, though single readings can be large; an effect the other way counts as inactive or inconclusive.

SMILES | VDR inhibitor | TrxR1 substrate | GCN5L2 inh | GLS inh | TrxR1 inh | Sfp PPTase inh
O=C(Nc1cccc2nsnc12)c1cccs1 | n | n | n | n | n | n
O=C1NC(=Nc2ccc(Cl)cc2)/C(=C/c2ccco2)S1 | n | n | n | n | n | 50.1µM
COc1cccc(-n2c(-c3ccccc3)c[nH]c2=S)c1 | n | n | n | n | u | 44.7µM
O=C1c2cccc(O)c2C(=O)c2c(O)cccc21 | u | x | u | n | x | 28.2µM!
COc1ccc(-c2csc(NNC3=NCCCCC3)n2)cc1 | u | n | n | u | n | 13µM
Cc1cc(Cl)ccc1NC(=S)Nc1cccnc1 | n | n | n | n | 28.2µM | n
COc1ccc(-n2cccc2C=O)cc1 | n | n | n | n | n | n
CCN(CC)C(=O)c1sc(NC(=O)C(C)Sc2nc(-c3ccccc3)cc(C(F)(F)F)n2)c(C(=O)OC)c1C (configuration not stated) | 35.5µM | n | n | n | n | x
COc1ccc(CN2C(=O)c3cccnc3C2Nc2ccc(OC)c(Cl)c2)cc1 (configuration not stated) | n | n | n | n | n | n
Cc1[nH]c(-c2ccccn2)nc(=S)c1Cl | n | n | n | u | n | 40µM
CCNC(=O)C1(C)CCCN(C(=O)Cc2ccc(OC)c(OC)c2)C1 (configuration not stated) | x | x | x | n | x | x
COc1ccc(CCn2c(N)c(C(=O)NCc3ccco3)c3nc4ccccc4nc32)cc1OC | n | n | u | n | n | 45µM
CC(=O)Nc1ccc(NC(=O)c2nc(S(=O)(=O)Cc3ccc(F)cc3)ncc2Cl)cc1 | u | n | n | n | 1.3µM | x
Cc1nn(C)c(N)c1[N+](=O)[O-] | n | n | n | n | n | n
CCOC(=O)CON1C(=O)C(=O)N(OCC(=O)OCC)[C@H]2CCCC[C@H]21 | n | n | n | n | n | n
CC1CCc2nn(CC(=O)NCc3ccc(F)cc3)cc2C1 (configuration not stated) | n | n | n | n | n | n
CCN(CC)CCN(Cc1cc2ccc(C)c(C)c2[nH]c1=O)C(=S)NCc1ccco1 | n | n | n | n | n | 56µM
N#CC(C#N)=C(N)/C(C#N)=C/c1ccc2[nH]ccc2c1 | 50.1µM! | x | n | x | x | n
CCOc1c(Br)cc(CNc2ccc(N3CCN(C(C)=O)CC3)cc2)cc1OC | n | n | n | n | n | n
Fc1ccc(C2=NCCC(c3ccccc3)O2)cc1 (configuration not stated) | u | x | n | x | x | n
CCOC(=O)NCC(C)(C)CNC(=O)OCC | n | n | n | n | n | n
COc1ccc(NC(=O)Nc2nnc([C@@H]3C[C@H](O)[C@@H](CO)O3)s2)cc1 | x | x | x | n | x | x
COc1ccc(-c2cc(C(=O)Nc3c(Cl)cc(Cl)cc3Cl)c3ccccc3n2)cc1OC | n | n | n | n | 79.4µM | u
COC(=O)c1ccc(N=NN2CCCCC2)cc1 | n | n | n | n | n | n
CSc1ccc(/C=N/Nc2nc(C)cc(=O)[nH]2)cc1 | n | n | n | n | n | 56.2µM
CCOC(=O)c1c(-c2ccco2)csc1N | n | n | n | n | n | 32µM
N#Cc1ccc(/C=C/C(=O)c2ccccc2)cc1 | 14.1µM | n | n | n | u | n
CCOC(=O)CSC1=C(C#N)C(c2ccc(C)s2)CC(=O)N1 (configuration not stated) | n | n | n | n | n | n
COc1ccc(/C(O)=C2/C(=O)C(=O)N(CCN3CCOCC3)C2c2ccccn2)cc1OC (configuration not stated) | n | n | n | n | 45µM | 50µM
Cc1cc(S(=O)(=O)n2ccnc2)c(Cl)cc1Cl | n | n | n | n | n | n

Compound activity from PubChem BioAssay.
